# Records with an inconclusive call do not appear. Entries that show only a call come without a potency. A number with no mark means an inactive call. Active and inactive are the calls of the source. The call rests on the fitted dose curve; in most records, active means well fitted cell-killing curve with a large enough effect in the repeat runs; inconclusive means weak or mixed curves, or effect the other way; inactive means flat fitted curve, though single readings scatter.
# Assays:
# [1] = cAMP Responsive Elements (CRE) small molecule antagonists, cell-based qHTS assay: qHTS cell viability counter screen (AID 2060913); details: CRE-bla HEK293T viability, CellTiter-Glo luminescence, 5 h; series mostly up to 92.4 µM; further: nearly all actives have a fitted effect of over 40% in size
# In short: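 Viability of NKH477-stimulated (0.25 uM final) CRE-bla HEK293T cells is measured by CellTiter-Glo luminescence following 3 hrs compound exposure at 37 C.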
# [2] = cAMP Responsive Elements (CRE) small molecule agonists, cell-based qHTS assay: qHTS cell viability counter screen (AID 2060914); details: CRE-bla HEK293T viability, CellTiter-Glo luminescence, 5 h; series mostly up to 92.4 µM;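 further: viability read after 3 h of compound exposure; nearly all actives have a fitted effect of over 50% in size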
# In short: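 HEK 293T CRE-bla; DMEM + 10% dialyzed FBS, 25 mM HEPES; 18 h pre-incubation; compound 3 h, 37 °C/5% CO2; CellTiter-Glo added after reporter read; luminescence after 30 min RT.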
# Potency means the concentration at half of the fitted maximal effect.
SMILES,Potency [1],Potency [2],"viability change, negative = cytotoxic [1]","activity change, negative = cytotoxicity [2]"
CCC(C)C(C)=O (centres undefined),inactive,inactive,–,–
CCOC(=O)C1=NN(c2ccccc2)C(=O)C1,inactive,inactive,–,–
CC(=O)Oc1ccc([N+](=O)[O-])cc1CCl,inactive,inactive,–,–
O=C(O)c1ccccc1S,inactive,inactive,–,–
NS(=O)(=O)c1cc(C(=O)NN2C[C@H]3[C@H]4CCC(C4)[C@H]3C2)ccc1Cl,inactive,inactive,–,–
CC(C)CCCCOC(=O)c1ccccc1C(=O)OCCCCC(C)C,inactive,inactive,–,–
NS(=O)(=O)c1cc2c(cc1Cl)NCNS2(=O)=O,inactive,inactive,–,–
CN(C)CCCN(C)CCCN(C)C,inactive,inactive,–,–
CCOC(=O)/C=C\C(=O)OCC,inactive,inactive,–,–
O=C(c1ccccc1)c1cccc(O)c1,inactive,inactive,–,–
C=C1[C@H]2CC[C@@H]3[C@H]2C(C)(C)CCC[C@]13C,inactive,inactive,–,–
CCCCCC1=CCCC1=O,inactive,inactive,–,–
OCCCCl,inactive,inactive,–,–
CCOCCOCCOC(C)=O,inactive,inactive,–,–
Cc1ccc(-c2ncc(Cl)cc2-c2ccc(S(C)(=O)=O)cc2)cn1,inactive,inactive,–,–
CC(C)[N+](C)(CCOC(=O)C1c2ccccc2Oc2ccccc21)C(C)C,inactive,inactive,–,–
CCCCCOC(=O)CCC,inactive,inactive,–,–
CC1CC(OC(=O)C(O)c2ccccc2)CC(C)(C)N1C (centres undefined),inactive,inactive,–,–
O=C1OC(=O)c2c(Br)c(Br)c(Br)c(Br)c21,inactive,inactive,–,–
CCCCCCCCCCCC(=O)N(CC)CC,inactive,inactive,–,–
O=C(C1CCCCC1)N1CC(=O)N2CCc3ccccc3C2C1 (centres undefined),inactive,inactive,–,–
C#CC1(O)CC[C@H]2[C@@H]3CCC4=CCCC[C@@H]4[C@H]3CC[C@@]21C (some centres undefined),inactive,inactive,–,–
c1ccc(Oc2ccccc2)cc1,inactive,inactive,–,–
CCCCCC1CCCC(=O)O1 (centres undefined),inactive,inactive,–,–

SMILES,Potency [1],Potency [2],"viability change, negative = cytotoxic [1]","activity change, negative = cytotoxicity [2]"
CC(=O)CC(=O)Nc1ccccc1,inactive,inactive,–,–
O=C(O)Cc1ccc(OCCNC[C@H](O)c2ccccc2)cc1,inactive,inactive,–,–
Cc1ccc(C(=O)C(=O)O)cc1C,inactive,inactive,–,–
CC(CCC(=O)O)C(=O)O (centres undefined),inactive,inactive,–,–
CCCCCCCCC/C=C/CC1CC(=O)OC1=O (centres undefined),inactive,inactive,–,–
CC(CC=O)c1ccccc1 (centres undefined),inactive,inactive,–,–
Oc1cc2ccccc2c2ccccc12,13.7 µM (active),13.7 µM (active),–,–
Oc1c(Br)cc(Br)c2cccnc12,inactive,inactive,–,–
Cc1ccc(CO)cc1,inactive,inactive,–,–
CCCOC(C)=O,inactive,inactive,–,–
CC[C@]12CCCN3CCc4c(n(c5ccccc45)C(=O)C1)[C@@H]32,inactive,inactive,–,–
CCCCCCCCCCCCCO,inactive,inactive,–,–
CCC(CO)(CO)COCC(CC)(CO)CO,inactive,inactive,–,–
CC(C)Cn1cnc2c(N)nc3ccccc3c21,–,–,-1.2% [at 18.9 µM],-0.0081% [at 18.9 µM]
Cc1ccccc1C(=O)Nc1ccc(C(=O)N2CCCC(O)c3cc(Cl)ccc32)c(C)c1 (centres undefined),inactive,inactive,–,–
CCc1oc2ccccc2c1C(=O)c1cc(I)c(O)c(I)c1,inactive,inactive,–,–
NS(=O)(=O)c1cc(-c2nn[nH]n2)c(NCc2cccs2)cc1Cl,inactive,inactive,–,–
OCCOCCOCCO,inactive,inactive,–,–
CC(C)c1cccc(O)c1,inactive,inactive,–,–
O=C(c1ccccc1)c1ccccc1O,inactive,inactive,–,–
NC(=O)Cc1cccc(C(=O)c2ccccc2)c1N,inactive,inactive,–,–
CCOc1ccccc1OCC1CNCCO1 (centres undefined),inactive,inactive,–,–
OCCO,inactive,inactive,–,–
CCc1ccc(C)nc1,inactive,inactive,–,–

SMILES,Potency [1],Potency [2],"viability change, negative = cytotoxic [1]","activity change, negative = cytotoxicity [2]"
CC/C=C\CC1=C(C)CCC1=O,inactive,inactive,–,–
CSc1cnccn1,inactive,inactive,–,–
C[C@]12C=CC(=O)C=C1[C@@H](F)C[C@@H]1[C@@H]2[C@@H](O)C[C@@]2(C)[C@H]1CC[C@]2(O)C(=O)CO,inactive,inactive,–,–
Cc1c(C(N)=O)cc([N+](=O)[O-])cc1[N+](=O)[O-],inactive,inactive,–,–
C[C@@H]1O[C@@H](OC[C@H]2O[C@@H](Oc3c(-c4ccc(O)c(O)c4)oc4cc(O)cc(O)c4c3=O)[C@H](O)[C@@H](O)[C@@H]2O)[C@H](O)[C@H](O)[C@H]1O,inactive,inactive,–,–
CNCC[C@H](Oc1cccc2ccccc12)c1cccs1,inactive,inactive,–,–
COc1cccc(OC)c1C(=O)O,inactive,inactive,–,–
COc1c2ccoc2cc2oc(=O)ccc12,inactive,inactive,–,–
Cc1ccc2ccccc2c1[N+](=O)[O-],inactive,inactive,–,–
CC(N)C(=O)OC(C)(C)Cc1ccc(Cl)cc1 (centres undefined),inactive,inactive,–,–
Oc1ccc2ccccc2c1N=Nc1ccccc1,inactive,inactive,–,–
CSc1ccc(C(=O)c2[nH]c(=O)[nH]c2C)cc1,inactive,inactive,–,–
CC/C=C\CCOC(C)OCC (centres undefined),inactive,inactive,–,–
[O-][n+]1ccccc1SSc1cccc[n+]1[O-],0.461 µM (active),–,–,-16.6% [at 18.9 µM]
N#CCc1ccccc1[N+](=O)[O-],inactive,inactive,–,–
CC(CN)CCCN (centres undefined),inactive,inactive,–,–
Cl[Si](Cl)(c1ccccc1)c1ccccc1,inactive,inactive,–,–
CCc1cccc(C)c1N(C(=O)C(=O)O)C(C)COC (centres undefined),inactive,inactive,–,–
CCCCCSCCCCC,inactive,inactive,–,–
CN1CCCCC1CCN1c2ccccc2Sc2ccc(S(C)=O)cc21 (centres undefined),inactive,inactive,–,–
CC(C)(C)NC[C@H](O)COc1nsnc1N1CCOCC1,inactive,inactive,–,–
O=C(O)c1ccccc1-c1ccc(C(F)(F)F)cc1,inactive,inactive,–,–
CCCCCCCOC(=O)c1ccccc1C(=O)OCCCCCCC,inactive,inactive,–,–
NCCOCCOCCN,inactive,inactive,–,–

SMILES,Potency [1],Potency [2],"viability change, negative = cytotoxic [1]","activity change, negative = cytotoxicity [2]"
CN1CCN(c2c(F)cc3c(=O)c(C(=O)O)cn4c3c2SCC4)CC1,inactive,inactive,–,–
CCCCC(CC)CNCC(CC)CCCC (centres undefined),inactive,inactive,–,–
CCN(CC)CC(=O)OCC(=O)[C@@]1(O)CC[C@H]2[C@@H]3CCC4=CC(=O)CC[C@]4(C)[C@H]3[C@@H](O)C[C@@]21C,inactive,inactive,–,–
C1COCCN1,inactive,inactive,–,–
Cc1ccc(S(=O)(=O)O)cc1,inactive,inactive,–,–
C=C(C)C1CC=C(C)C(O)C1 (centres undefined),inactive,inactive,–,–
CCN1CCN(C(=O)N[C@@H](C(=O)N[C@@H]2C(=O)N3C(C(=O)O)=C(CSc4nnnn4C)CS[C@H]23)c2ccc(O)cc2)C(=O)C1=O,inactive,inactive,–,–
CCCCOCCOCCOC(=O)CCCCC(=O)OCCOCCOCCCC,inactive,inactive,–,–
c1ccc(CCCc2ccccn2)cc1,inactive,inactive,–,–
CC(=O)Nc1ncc([N+](=O)[O-])s1,inactive,inactive,–,–
Cc1oncc1C(=O)Nc1ccc(C(F)(F)F)cc1,inactive,inactive,–,–
O=[N+]([O-])c1ccc(/C=C/c2ccc([N+](=O)[O-])cc2S(=O)(=O)O)c(S(=O)(=O)O)c1,inactive,inactive,–,–
c1cc[nH]c1,inactive,inactive,–,–
O=C(CCCN1CCN(c2ccccn2)CC1)c1ccc(F)cc1,inactive,inactive,–,–
O=C(C(=O)c1ccccc1)c1ccccc1,inactive,inactive,–,–
CCCCN(CCC(=O)OCC)C(C)=O,inactive,inactive,–,–
CCO[Si](C)(OCC)OCC,inactive,inactive,–,–
CC(=O)O[C@]1(C(C)=O)CC[C@H]2[C@@H]3C=C(C)C4=CC(=O)CC[C@]4(C)[C@H]3CC[C@@]21C,inactive,inactive,–,–
CC(=O)SCc1ccco1,inactive,inactive,–,–
CCC(=O)c1ccc(O)cc1,inactive,inactive,–,–
O=c1[nH]nnc2ccccc12,inactive,inactive,–,–
OCc1ccccn1,inactive,inactive,–,–
COC(=O)C1=C(C)NC(C)=C(C(=O)OCCN2CCN(C(c3ccccc3)c3ccccc3)CC2)C1c1cccc([N+](=O)[O-])c1 (centres undefined),inactive,inactive,–,–
CCCOC(=O)NCCCN(C)C,inactive,inactive,–,–

SMILES,Potency [1],Potency [2],"viability change, negative = cytotoxic [1]","activity change, negative = cytotoxicity [2]"
O=C(NCC1CCCCN1)c1cc(OCC(F)(F)F)ccc1OCC(F)(F)F (centres undefined),inactive,inactive,–,–
C=CC(C)(CCC=C(C)C)OC(C)=O (centres undefined),inactive,inactive,–,–
O=S(=O)(O)C(F)(F)F,inactive,inactive,–,–
O=C1c2ccccc2Cc2ccccc21,inactive,inactive,–,–
COc1cc(C)ccc1O,inactive,inactive,–,–
COc1ccc(C)cc1N,inactive,inactive,–,–
OCC1CCCO1 (centres undefined),inactive,inactive,–,–
OC1OCCOC1O (centres undefined),inactive,inactive,–,–
CC(C)(C)C1=CC(=O)C(C(C)(C)C)=CC1=O,inactive,inactive,–,–
CC1=C(/C=C/C(C)=C/C=C/C(C)=C\C(=O)O)C(C)(C)CCC1,inactive,inactive,–,–
CC[C@H](NC(C)C)[C@H](O)c1ccc(O)c2[nH]c(=O)ccc12,inactive,inactive,–,–
CN(C)c1cc(NC(=O)CNC(C)(C)C)c(O)c2c1C[C@H]1C[C@H]3[C@H](N(C)C)C(=O)C(C(N)=O)=C(O)[C@@]3(O)C(=O)C1=C2O,inactive,inactive,–,–
CN1CCC(=C2c3ccccc3Sc3ccccc32)CC1,inactive,inactive,–,–
C1=CCCC1,inactive,inactive,–,–
NCc1ccccc1,inactive,inactive,–,–
Cc1cc(NS(=O)(=O)c2ccc(N)cc2)no1,inactive,inactive,–,–
CCC(C)(CCC(C)C)C(=O)[O-].CCC(C)(CCC(C)C)C(=O)[O-].[Zn+2] (centres undefined),inactive,inactive,–,–
CC(=O)OC(C)C[N+](C)(C)C (centres undefined),inactive,inactive,–,–
Nc1ccc2cc3ccc(N)cc3nc2c1,inactive,inactive,–,–
CC(C(=O)O)c1ccc(C(=O)c2ccccc2)s1 (centres undefined),inactive,inactive,–,–
CCCCCCCCCCCCCOC(=O)CCSCCC(=O)OCCCCCCCCCCCCC,–,–,3.07% [at 18.9 µM],-4.92% [at 18.9 µM]
